{
  "source": "PubChem BioAssay AID463082",
  "about": "(The Scripps Research Institute Molecular Screening Center, 2010)",
  "note": "Screen size: about 330,000 compounds; about 4,900 (1.5%) were called active. This is one part of a sample in which actives are shown more often than they occur.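 The calls were made as follows: active = inhibition above the mean inhibition across the screen plus 3 SD (cut at about 25% in these data); inactive = the rest.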",
  "data": [
    {"molecular_target": "Platelet-activating factor acetylhydrolase (Homo sapiens) (UniProt Q13093)", "sequence (Q13093 whole entry, looked up)": "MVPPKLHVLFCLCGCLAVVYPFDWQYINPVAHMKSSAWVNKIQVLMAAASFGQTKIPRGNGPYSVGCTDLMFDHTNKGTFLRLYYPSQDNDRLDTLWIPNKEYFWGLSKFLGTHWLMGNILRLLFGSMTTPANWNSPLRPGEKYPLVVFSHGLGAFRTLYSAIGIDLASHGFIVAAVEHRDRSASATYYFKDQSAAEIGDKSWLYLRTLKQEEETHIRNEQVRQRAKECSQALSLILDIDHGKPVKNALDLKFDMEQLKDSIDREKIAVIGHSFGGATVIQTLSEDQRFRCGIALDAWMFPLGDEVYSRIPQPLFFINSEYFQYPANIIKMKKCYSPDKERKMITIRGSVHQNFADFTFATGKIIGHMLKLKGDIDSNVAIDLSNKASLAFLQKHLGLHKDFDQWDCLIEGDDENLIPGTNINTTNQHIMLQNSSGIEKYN", "test": "pPAFAH enzyme inhibitors, primary screen, biochemical, fluorescence polarization, human (AID 463082);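 also: inhibitors block binding of the rhodamine activity-based probe so polarization drops; 0% = enzyme with DMSO and 100% = wells lacking pPAFAH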", "conditions": "recombinant pPAFAH, FP-rhodamine probe fluorescence polarization; at 3.39 µM; stronger effect = higher value", "values": [
      {"smiles": "CN1CCN(Cc2ccc(OC(F)(F)F)cc2)CC1", "inhibition": "-4.99% (inactive)"},
      {"smiles": "CC(C)(C)c1ccc(CN2C(=O)CN=C(c3ccccc3)c3ccccc32)cc1", "inhibition": "-2.71% (inactive)"},
      {"smiles": "COc1ccccc1NC(=O)N1C[C@@H]2C[C@@H](C1)c1cccc(=O)n1C2", "inhibition": "5.55% (inactive)"},
      {"smiles": "O=C(COC(=O)Cc1ccccc1)Nc1ccc(F)cc1", "inhibition": "23.1% (inactive)"},
      {"smiles": "C=Cn1ccnc1P(=S)(c1cc(N(CC)CC)ns1)c1nccn1C=C", "inhibition": "-4.36% (inactive)"},
      {"smiles": "O=c1[nH]c(CN2CC=C(c3ccccc3)CC2)nc2scc(-c3cccs3)c12", "inhibition": "8.85% (inactive)"},
      {"smiles": "Cc1nn(-c2ccccc2)c(C)c1NC(=O)COC(=O)Cc1ccccc1", "inhibition": "46.5% (active)"},
      {"smiles": "CSc1nc2ccc(C)cc2c(=O)n1-c1cccnc1", "inhibition": "-1.83% (inactive)"},
      {"smiles": "NCCc1ccc(S(=O)(=O)F)cc1", "inhibition": "59.5% (active)"},
      {"smiles": "COC(=O)C1=C(c2cc3ccccc3s2)C[C@@H]2CC[C@H]1N2C(=O)NC(C)C", "inhibition": "4.37% (inactive)"},
      {"smiles": "COc1ccc(CN2C(=O)NC(=O)/C(=C\\c3ccc(OC)c(OC)c3OC)C2=O)cc1", "inhibition": "2.22% (inactive)"},
      {"smiles": "COc1ccc(N2C(=O)/C(=C/c3ccco3)C(=O)NC2=S)cc1", "inhibition": "39.7% (active)"},
      {"smiles": "Cn1cc(C(=O)OCC(=O)N2CCCC2)c2ccccc21", "inhibition": "-2.21% (inactive)"},
      {"smiles": "Cc1ccccc1N1C(=O)NC(=O)/C(=C\\c2cc(C)n(C)c2C)C1=O", "inhibition": "-0.82% (inactive)"},
      {"smiles": "O=[N+]([O-])c1ccc(C2C3C(c4ccccc4)=NC4(CCCCC4)N32)cc1", "note": "(stereo not given)", "inhibition": "6.5% (inactive)"},
      {"smiles": "Cc1ccccc1NC(=O)COC(=O)c1cc(C)n(C2CC2)c1C", "inhibition": "3.84% (inactive)"},
      {"smiles": "COC(=O)C1=C(c2ccc(C(C)=O)cc2)C[C@@H]2CC[C@H]1N2C(=O)NCCNC(C)=O", "inhibition": "3.68% (inactive)"},
      {"smiles": "COc1cccc(C(=O)N2C[C@H]3C[C@@H](C2)c2cccc(=O)n2C3)c1", "inhibition": "3.04% (inactive)"},
      {"smiles": "O=C(CN1CCCC1=O)NCCc1ccccc1", "inhibition": "6.04% (inactive)"},
      {"smiles": "CCOC(=O)C1CN(C)CCC1=O", "note": "(stereo not given)", "inhibition": "4.48% (inactive)"},
      {"smiles": "COc1cccc(N2C(=O)NC(=O)/C(=C\\c3cn(C)c4ccccc34)C2=O)c1", "inhibition": "0.95% (inactive)"},
      {"smiles": "C/C(=N/O)c1ccc2ccc3ccccc3c2c1", "inhibition": "1.83% (inactive)"},
      {"smiles": "O=C1NC(=O)N(c2ccccc2)C(=O)/C1=C/c1ccc([N+](=O)[O-])s1", "inhibition": "58% (active)"},
      {"smiles": "O=C1CC(=O)N(Cc2ccccc2)C(=O)N1CCCCCCN1C(=O)CC(=O)N(Cc2ccccc2)C1=O", "inhibition": "41.3% (active)"},
      {"smiles": "CN(C)c1ccc(/C=C2\\CC3C4CC=C5CC(O)CCC5(C)C4CCC3(C)C2=O)cc1", "note": "(stereo not given)", "inhibition": "3.94% (inactive)"}
    ]}
  ]
}
